Screening data: PubChem, National Center for Advancing Translational Sciences (NCATS)
Tb PYK inh = qHTS of Trypanosoma Brucei Inhibitors | AID 624173, 2012 | 410,000 compounds, 0.12% hits | TbPYK enzyme, Kinase-Glo Plus ATP luminescence, 45 min | Potency, µM (titrated, usually from 76.8 µM), for the others: at the top dose activity, negative = inhibition, usual class: inhibitors | pyruvate kinase (Trypanosoma brucei), Q57TT1; also: nearly all actives have a fitted effect of over 50% in size
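Luminescent Kinase-Glo Plus end-point after 45 min room-temperature reaction of T. brucei pyruvate kinase started with 130 uM ADP (final). Buffer TEA 50 mM pH 7.2 with KCl, MgCl2, BSA, Tween-20; titration-based qHTS with fitted concentration-effect curves.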
RE007 growth inh = qHTS Assay for Inhibitors of the HIV-1 protein Vpr; S. pombe RE007 Vpr strain, BacTiter-Glo ATP luminescence, 24 h; AID 651644, 2012; 360,000 compounds, 0.21% hits; Potency, µM (series often up to 92.2 µM), inactives show at the highest dose activity change, negative = less growth, hits mostly inhibitors; active = well fitted falling curve with a large enough effect; inconclusive = small, poorly fitted or top-dose-only effect; inactive = no such curve, though single readings can be large or run the other way; also: nearly all actives have a fitted effect of over 50% in size
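Fission yeast RE007 carrying one integrated HIV-1 vpr copy, seeded at OD 0.01 in PMG+AL medium with 23 nL pinned compound. Grown 24 h at 30 degrees; viability read by BacTiter-Glo luminescence after 5 min.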
AMA1 RON2 block = qHTS for Inhibitors of AMA1-RON; Towards Development of Antimalarial Drug Lead: Primary Screen. 360,000 compounds, 0.2% hits. Potency, µM (series often up to 58.2 µM), inactives show at the highest dose activity change, negative = inhibition, most hits filed as inhibitors. Plasmodium falciparum AMA1 (3D7) - RON2 peptide interaction. AlphaScreen AMA1-biotinylated RON2 peptide binding. AID 720542, 2013;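 also: 0% = vehicle wells and -100% = peptide control; nearly all actives have a fitted effect of over 45% in size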
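AMA1 (3D7) with his tag at 25 nM final met compounds first, then biotinylated RON2 peptide at 25 nM; detection used donor plus acceptor beads, 10 µg/mL apiece, read by AlphaScreen after 30 min at room temperature.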
LmPK inh = qHTS Assay for Inhibitors of Leishmania Mexicana Pyruvate Kinase (LmPK); purified LmPK, Kinase-Glo ATP luminescence, 1 h; 290,000 compounds, 0.37% hits; Q27686; Potency, µM (series often up to 57.5 µM), for inactives: at the top dose activity change, negative = inhibition, usual class: inhibitors
Target sequence (Q27686 whole entry, looked up): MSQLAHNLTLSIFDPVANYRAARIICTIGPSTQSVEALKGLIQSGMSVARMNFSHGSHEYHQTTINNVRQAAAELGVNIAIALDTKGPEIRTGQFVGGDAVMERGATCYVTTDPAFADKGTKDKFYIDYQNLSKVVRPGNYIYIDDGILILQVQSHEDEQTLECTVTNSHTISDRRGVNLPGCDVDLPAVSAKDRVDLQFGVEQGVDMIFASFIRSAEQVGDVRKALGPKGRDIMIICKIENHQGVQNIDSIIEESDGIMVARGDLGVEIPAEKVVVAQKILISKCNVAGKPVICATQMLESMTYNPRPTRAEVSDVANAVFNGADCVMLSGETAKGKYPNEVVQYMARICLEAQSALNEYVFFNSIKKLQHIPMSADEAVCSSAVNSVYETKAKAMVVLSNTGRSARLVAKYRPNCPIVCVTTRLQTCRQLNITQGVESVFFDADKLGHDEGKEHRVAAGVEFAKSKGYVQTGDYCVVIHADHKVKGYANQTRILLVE
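Purified LmPK (0.1 nM) converted ADP (0.1 mM) to ATP with PEP (0.5 mM) in imidazole buffer pH 7.2 with KCl and MgCl2, 1 h at room temperature. ATP was read by Kinase-Glo luminescence; data normalized to uninhibited and no-enzyme controls.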
Starred values were filed as active, the others as inactive; u = inconclusive; x = not tested or not shown; [ ] = remark or other dose. Rows were chosen to be rich in hits. Some 0.68% of all compounds tested hit in one or more screens of this group. Unless noted, calls follow the shape of the dose curve; as a rule, active = well fitted curve in the direction sought with a large enough effect; inconclusive = small, poorly fitted or top-dose-only effect, or another doubt; inactive = no such curve, though single readings can be large; an effect the other way counts as inactive or inconclusive. Unless noted, % is scaled to controls: 0 for no effect and ±100 for the full control effect; potency is read from the fitted curve at half-maximal effect.

SMILES	Tb PYK inh	RE007 growth inh	AMA1 RON2 block	LmPK inh
CCOc1ccc(N2C(=O)CC(SCc3nc4ccccc4[nH]3)C2=O)cc1 (stereo not given)	5%	10µM*	49%	2%
O=C1C(O)=CC(=C(c2ccccc2)c2ccccc2)c2ccccc21	4%	-1%	10µM*	x
CN(C)c1ccc(-n2cccc2/C=C/[N+](=O)[O-])cc1	3%	u	7.1µM*	2%
O=c1cc2c(=O)oc3cc(O)c(O)oc3c2c(O)c1O	-18%	-3%	10µM*	-18%
Nc1ccccc1C(=O)OCC(=O)c1ccc2c(c1)OCCO2	-19%	-15%	8%	14µM*
CC(=O)C1=C(C)NC(SCC(=O)c2ccccc2)=C(C#N)C1CC(C)C (stereo not given)	32µM*	11%	-1%	5%
NC(=O)c1ccc[n+]([C@@H]2O[C@H](COP(=O)([O-])OP(=O)(O)OC[C@H]3O[C@@H](n4cnc5c(N)ncnc54)[C@@H](O)[C@@H]3O)[C@@H](O)[C@@H]2O)c1	2%[33.2 µM]	x	x	x
Cc1ccccc1OCCCN1C(=O)C(=O)c2cccc(C)c21	1%	u	16µM*	0%
Cc1[nH]c2ccccc2c1C(=O)COC(=O)c1ccc([N+](=O)[O-])s1	-2%	63µM*	18%	4%
Cc1c([N+](=O)[O-])c(C(=O)Nc2ccc3c(c2)OCCO3)nn1C	u	-9%	3%	14µM*
O=C(COC(=O)C12CC3CC(CC(Br)(C3)C1)C2)NNC(=O)c1ccccc1	-1%	-6%	88%	x
O=C(NCC(c1cccs1)N1CCOCC1)c1cc(S(=O)(=O)N2CCOCC2)ccc1Cl (stereo not given)	1%	3%	-1%	x
Cc1occc1-c1n[nH]c(=S)n1-c1ccccc1	18µM*	-1%	13%	u
CCN1C(=O)/C(=C2\C=Cc3ccccc3N2CC)OC1=S	7%	1%	-24%	x
COc1cccc(C(=O)OCC(=O)NC23CC4CC(CC(C4)C2)C3)c1	0%	2%	21%	x
Cc1cccc(NC(=O)c2cc3ccccc3o2)c1	-10%	-30%	18%	14µM*
O=C1CC(N2CCSCC2)C(=O)N1c1ccc(Br)cc1 (stereo not given)	-5%	u	-5%	6%
C=CCOC(=O)c1cc(-c2ccc(/C=C3\C(=O)NC(=O)C(C#N)=C3C)o2)ccc1Cl	-11%	40µM*	7%	13%
Cc1nc2n(c(=O)c1CCN1CCC(c3noc4cc(F)ccc34)CC1)CCC[C@@H]2O	-5%	x	x	x
C[n+]1c(-c2ccccc2)cc2c(=Cc3ccc([N+](=O)[O-])cc3)c3ccccc3n21	-13%	-27%	u	x
O=C(O)CCC(=O)c1ccc2c(c1)OCCO2	4%	-7%	6%	-3%
COc1cccc(CNC(=O)Cn2c(=O)c3cccn3c3ccccc32)c1	3%	-15%	-3%	4%
COC(=O)c1cc2c(-c3ccccc3)cc3ccccn3c-2c1C(=O)OC	u	-9%	18µM*	8%
c1ccc2c(Nc3nncs3)c3ccccc3nc2c1	-1%	-3%	4%	-5%
Cc1cc(C)n2cnnc2n1	-8%	-19%	0%	-2%
SMILES	Tb PYK inh	RE007 growth inh	AMA1 RON2 block	LmPK inh
O=C(CN1CCN(c2ccc(O)cc2)CC1)Nc1ccccc1C(=O)NCCc1ccccc1	28µM*	-8%	5%	x
Cc1cc(C)c2c(-n3cccc3)n[nH]c2n1	-4%	-11%	0%	2%
COc1cccc(NC(=O)c2ccc3c(c2)OCCO3)c1	-17%	u	3%	25µM*
CC1(C)OC(=O)C(=Cc2ccc(-c3ccc(Cl)c(C(=O)O)c3)o2)C(=O)O1	16µM*	43%	3%	32%
COc1ccc(/C=C2\CCC(C3CCCC3)C2=O)cc1 (stereo not given)	-3%	0%	-3%	-3%
COc1ccc(N2C(=O)CC(N(C)CCc3ccc(OC)c(OC)c3)C2=O)cc1 (stereo not given)	4%	22µM*	5%	4%
CCN(CC)c1ccc2nc3ccc(N)cc3[n+](-c3ccccc3)c2c1	u	22µM*	20µM*	x
COc1ccc(CC(=O)n2[nH]c(=O)c3ccccc3c2=O)cc1OC	3%	3%	4%	3%
CC1(C)CC(=O)C2=C(C1)NC(=S)C(C#N)C21CCCCC1 (stereo not given)	2.8µM*	-13%	62%	-11%
Cc1ccc(C)n1-c1ccc(N2CCOCC2)cc1	-7%	-12%	-25%	5%
COc1ccc(/C=C2/CCC(CN3CCOCC3)C2=O)cc1 (stereo not given)	u	7.9µM*	-4%	x
O=C(c1ccccc1)c1nnc(-c2ccccc2F)o1	-25%	-23%	-4%	14µM*
O=C(O)c1ccc(-c2nc3ccccc3s2)o1	-1%	-4%	23%	-18%
O=C(CSc1ccc2nnc(-c3cccnc3)n2n1)NCc1ccco1	-9%	-4%	-2%	15%
O=C(N/N=C/c1cccs1)c1n[nH]c2c1CCC2	-18%	-1%	39%	25µM*
CC(=O)NCCCc1nc2ccccc2n1Cc1ccccc1F	-12%	-13%	-1%	5%
O=C(Nc1ccccc1Cl)C(Cl)C(=O)c1ccccc1 (stereo not given)	-18%	2%	-4%	-6%
Cc1c(N)c(C)c([N+](=O)[O-])c(C)c1[N+](=O)[O-]	4%	-4%	-6%	9%
CC(=O)Nc1ccc(OCC(O)Cn2cnc3ccccc32)cc1 (stereo not given)	4%	-1%	-1%	-2%
CCC(=O)N1N=C(c2ccc(Cl)cc2)CC1c1ccco1 (stereo not given)	-2%	-2%	-12%	2%
Cc1ccc2c(c1)Cc1nc3ccccc3nc1-2	u	u	27%	18µM*
O=C(O)c1cn(-c2ccccc2)nc1-c1ccc(Cl)cc1	-2%	-9%	11%	x
O=C(Nc1ccc(-n2cnnn2)cc1)c1cn2ccccc2n1	0%	-8%	-1%	-1%
CSC1=NS(=O)(=O)c2c(C)nn(C)c2S1	2.5µM*	-6%	14%	29%
COc1ccc(CC(=O)n2[nH]c(=O)ccc2=O)cc1OC	7.1µM*	6%	59%	-3%
O=C1CCCC2=C1C(c1ccc(O)c(O)c1)c1c(ccc3ncccc13)N2 (stereo not given)	18µM*	-2%	u	3%
Cc1ccc(S(=O)(=O)N2CCN(CC(=O)N/N=C/c3ccco3)CC2)cc1	-8%	9%	44%	-2%
CCOC(=O)c1csc(-c2ccc(OC)c(OC)c2)n1	-1%	13%	-18%	-2%
O=C1Nc2ccccc2C(=O)C1(Cl)Cc1ccccc1 (stereo not given)	4.5µM*	-2%	2%	-1%
